Test results: PubChem BioAssay (NCI)
“And” between values parts separate entries of the source, which are not always exact repeats. Identical values can stand only once. The panel holds about 83,000 compounds, 20% with a hit somewhere; the sample as a whole holds those more often.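 Single-concentration screen, 48 h exposure, 96-well plates. Endpoint: percent growth. Below 10 = active.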 The source made the active and inactive calls.

Each compound was assayed on OVCAR-8 ovarian (assay: NCI-60 one-dose screen, 48 h (100 = growth as untreated, 0 = no growth, -100 = all killed)). Details: 10 µM unless noted.

| SMILES | growth |
| --- | --- |
| CS(=O)(=O)c1nsc(N)n1 | 104% (inactive) |
| CCCC(=O)OCC(COC(=O)CCC)OC(=O)CCC | 101% (inactive) |
| Cc1ccc(C(=O)c2ccc(C)cc2)cc1 | 94.3% (inactive) and 109% (inactive) |
| Cc1cc2nc3ccc(=[N+](C)C)cc-3sc2cc1N | 4.72% (active) and 7.29% (active) |
| O=C1c2ccccc2C(c2ccccc2)C1c1ccccc1 (stereo unspecified) | 103% (inactive) |
| COC(=O)CCOc1ccccc1 | 91.1% (inactive) |
| CC(C)(C(=O)c1cccnc1)c1cccnc1 | 106% (inactive) and 104% (inactive) |
| N#CC1c2ccccc2C=CN1C(=O)c1ccccc1 (stereo unspecified) | 92.7% (inactive) and 85% (inactive) |
| OCCS | 103% (inactive) |
| Cc1ccc2cccc([N+](=O)[O-])c2n1 | 101% (inactive) and 108% (inactive) |
| CCN(C)c1ccccc1 | 98.2% (inactive) |
| CCCC(=O)Oc1ccc(CC)cc1 | 98.1% (inactive) |
| O=[N+]([O-])c1ccc(NC2CCCCC2)nc1 | 118% (inactive) and 101% (inactive) |
| O=C1C(=O)c2ccccc2C(O)=C1CC=C(Cl)Cl | 44.3% (inactive) |
| CC1=CC(=O)c2cccc(NC3=NCCO3)c21 | 102% (inactive) |
| COc1ccc2nccc(Cl)c2c1 | 108% (inactive) |
| CCc1ccc(OC(=O)CCl)cc1 | 101% (inactive) |
| CC(=O)Oc1cc(C(C)C)c(OCCN(C)C)cc1C | -70.9% (active) and 99% (inactive) |

| SMILES | growth |
| --- | --- |
| O=C(O)c1cccc(Br)c1 | 108% (inactive) and 100% (inactive) |
| CC1(C)CC(=O)NC1=O | 98.9% (inactive) |
| OCCSc1ccc(Cl)cc1 | 111% (inactive) and 103% (inactive) |
| COc1ccc(S(=O)(=O)c2ccc(F)cc2)cc1 | 97.3% (inactive) |
| COc1ccccc1OCC(O)CO (stereo unspecified) | 115% (inactive) and 104% (inactive) |
| Cc1ccc(NC(=S)N/C=C(\c2ccccc2)S(=O)Cc2ccccc2)c(C)c1 (stereo unspecified) | 99.2% (inactive) |
| O=[N+]([O-])c1ccc(NC(c2ccccc2)c2ccc3cccnc3c2O)cc1 (stereo unspecified) | 17% (inactive) |
| CN1C2C=CC(=O)C1C1C(=O)N(c3ccccc3)C(=O)C12 (stereo unspecified) | 69.9% (inactive) |
| Cc1cc(-c2ccc(N=Nc3c(C)nn(-c4ccc(S(=O)(=O)O)cc4)c3O)c(C)c2)ccc1N=Nc1ccc(O)c(C(=O)O)c1 | 95.7% (inactive) |
| CCOCCC(=O)O | 109% (inactive) |
| O=c1[nH]nnc2cc(Cl)ccc12 | 95.2% (inactive) and 98.2% (inactive) |
| NC(=O)Cc1nc(O)cc(=O)[nH]1 | 93.8% (inactive) |
| CC1OS(=O)OC1C (stereo unspecified) | 101% (inactive) and 97.9% (inactive) |
| NNC(=O)Nc1ccccc1 | 109% (inactive) |
| COC(=O)c1ccccc1Cl | 102% (inactive) |
| CCCCC/C(C)=N\NC(N)=S | 65.3% (inactive) |
| COCCNC(C)=O | 114% (inactive) |
| Nc1nc(-c2ccccn2)cc(-c2cc(-c3ccccn3)nc(N)n2)n1 | 106% (inactive) |
